PubChem BioAssay
The source made the active and inactive calls.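 The calls were made as follows: active = viability at or under a set limit in both replicates, limit being median viability minus 3 SD (cut at about 48% in these data, passing the limit was not always enough); inconclusive = at or under the limit in just one replicate; inactive = at or above the limit in both replicates.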

Experiment: growth inhibitors of H69AR lung tumor, primary screen, human, duplicate replicates (AID 580);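 also: 100% = mean luminescence of untreated wells and 0% = no signal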
Details: H69AR lung tumor cells viability, ATP luminescence, 72 h; at 10 µM; stronger effect = lower value

| SMILES | viability |
| --- | --- |
| O=C(CNC(=O)c1cccs1)NCCN1CCN(c2ccccc2F)CC1 | 89.3% (inactive) |
| Cc1ccc(Cn2ccc(NC(=O)c3noc4c3CCCC4)n2)cc1 | 112% (inactive) |
| COc1cc(NC(=O)c2cc(-n3cnnc3)ccc2Cl)cc(OC)c1 | 104% (inactive) |
| O=C(CN1C(=O)CCS(=O)(=O)c2ccccc21)NCc1ccc(F)cc1 | 98.4% (inactive) |
| Cc1c(O)c(CN2CCCC(C)C2)cc2c3c(c(=O)oc12)CCC3 (stereo not given) | 83.1% (inactive) |
| CC1(C)NC(=O)N(CC(O)CN2CCCCC2)C1=O (stereo not given) | 93.1% (inactive) |
| CCCOc1ccc(N2C(=O)CC(NCCCN3CCC(C(N)=O)CC3)C2=O)cc1 (stereo not given) | 88.6% (inactive) |
| Cc1ccc(Nc2nnns2)cc1C | 99.8% (inactive) |
| COc1ccc(S(=O)(=O)N2CCC(C(=O)NCc3ccco3)CC2)cc1 | 86.6% (inactive) |
| Cc1cccc(OCC(=O)Nc2ccccc2N2CCN(C(=O)C(C)C)CC2)c1C | 88.8% (inactive) |
| CNCCCC12CCC(c3ccccc31)c1ccccc12 | 70.1% (inactive) |
| Cc1ccccc1C(=O)N1CCC(C(=O)Nc2ccc(S(=O)(=O)N3CCCC3)cc2)CC1 | 78.8% (inactive) |
| CC(=O)c1cc(-c2ccccc2)n(CC(=O)N2CCN(C3CCCC3)CC2)c1C | 80.5% (inactive) |
| CCOc1ccccc1N1C(=O)CC(Sc2ncccc2C(=O)O)C1=O (stereo not given) | 99.9% (inactive) |
| Clc1ccccc1-c1nnc2sc(-c3ccccn3)nn12 | 86.3% (inactive) |
| C=CCn1c(Cc2csc(N)n2)nnc1SCC(=O)OCC | 91.9% (inactive) |
| CC(=O)Nc1ccc(S(=O)(=O)N2CCN(Cc3ccncc3)CC2)cc1 | 109% (inactive) |
| CCN(c1ccccc1)S(=O)(=O)c1ccc(F)cc1C | 90.4% (inactive) |
| CC(=O)Nc1cccc(NC(=O)CSc2nnnn2C)c1 | 106% (inactive) |
| Cc1ccccc1NS(=O)(=O)c1ccc(NC(=O)c2ccco2)cc1 | 89.2% (inactive) |
| c1ccc(OCCOc2ncnc3sccc23)cc1 | 98.7% (inactive) |
| CNCCCN1c2ccccc2CCc2ccccc21 | 90.4% (inactive) |
| CC(C)c1ccc(-c2nc(N3CCOCC3)[nH]c(=O)c2C#N)cc1 | 98% (inactive) |
| COc1ccc2oc(C)c(C(=O)Cn3ccnc3)c2c1 | 87.8% (inactive) |
| O=C(CCN1CCOCC1)Nc1ccc2c(c1)CCC2 | 93.7% (inactive) |
